According to PubChem BioAssay (Tox21):
“And” between values parts separate entries of the source, which are not always exact repeats. Identical values can stand only once. The source made the active and inactive calls. Unless noted, calls come from the whole dose curve; as a rule, active = well fitted curve in the direction sought with a large enough effect in the repeat runs; inconclusive = weak or mixed curves; inactive = no such curve, though single readings can be large; an effect the other way counts as inactive or inconclusive.

What was measured:
[1] = qHTS assay to identify small molecule antagonists of the glucocorticoid receptor (GR) signaling pathway - cell viability counter screen (AID 720693); settings: GR-bla HeLa viability, CellTiter-Glo luminescence, 18 h, with 5 nM dexamethasone present; series mostly up to 58.5 µM; note: nearly all actives have a fitted effect of over 55% in size; note: potency is the fitted concentration of half-maximal effect
[2] = qHTS assay for identifying genotoxic compounds that show differential cytotoxicity against isogenic chicken DT40 cell lines with known DNA damage response pathways - wild type cell line (AID 743012); settings: DT40 wild type chicken cells viability, CellTiter-Glo, 40 h; series mostly up to 68.4 µM; note: nearly all actives have a fitted effect of over 60% in size; note: potency is the fitted concentration of half-maximal effect
Method in brief: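 300 wt DT40 cells/well; cpd (DMSO) pintool-transferred after ~0.5 h at 37 C/5% CO2; 40 h incubation; CellTiter-Glo added, 30 min RT; luminescence read.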

[3] = qHTS assay for identifying genotoxic compounds that show differential cytotoxicity against isogenic chicken DT40 cell lines with known DNA damage response pathways - Rev3 mutant cell line (AID 743014); settings: chicken DT40 Rev3-/- viability, CellTiter-Glo, 40 h; series mostly up to 68.4 µM; note: nearly all actives have a fitted effect of over 55% in size; note: potency is the fitted concentration of half-maximal effect
[4] = qHTS assay for identifying genotoxic compounds that show differential cytotoxicity against isogenic chicken DT40 cell lines with known DNA damage response pathways - Rad54/Ku70 mutant cell line (AID 743015); settings: DT40 Rad54/Ku70 mutant viability, CellTiter-Glo, 40 h; series mostly up to 66.8 µM; note: nearly all actives have a fitted effect of over 60% in size; note: potency is the fitted concentration of half-maximal effect
[5] = biological target: Androgen receptor (Homo sapiens) (UniProt P10275); assay: qHTS assay to identify small molecule agonists of the androgen receptor (AR) signaling pathway (AID 743036; active = well fitted activation curve with a large enough effect in the signal ratio in the repeat runs, with a control signal flat, not every such curve was filed as active; inconclusive = weak or mixed curves, or effect the other way; inactive = no such curve, though single readings can be large or run the other way; the % refers to the signal ratio; note: % is set by controls: 0 for no effect and ±100 for the full control effect); settings: HEK293 AR-UAS-bla GripTite, beta-lactamase FRET ratio, 16 h; series mostly up to 62.4 µM
Chain of Androgen receptor (Homo sapiens) (P10275 whole entry, looked up): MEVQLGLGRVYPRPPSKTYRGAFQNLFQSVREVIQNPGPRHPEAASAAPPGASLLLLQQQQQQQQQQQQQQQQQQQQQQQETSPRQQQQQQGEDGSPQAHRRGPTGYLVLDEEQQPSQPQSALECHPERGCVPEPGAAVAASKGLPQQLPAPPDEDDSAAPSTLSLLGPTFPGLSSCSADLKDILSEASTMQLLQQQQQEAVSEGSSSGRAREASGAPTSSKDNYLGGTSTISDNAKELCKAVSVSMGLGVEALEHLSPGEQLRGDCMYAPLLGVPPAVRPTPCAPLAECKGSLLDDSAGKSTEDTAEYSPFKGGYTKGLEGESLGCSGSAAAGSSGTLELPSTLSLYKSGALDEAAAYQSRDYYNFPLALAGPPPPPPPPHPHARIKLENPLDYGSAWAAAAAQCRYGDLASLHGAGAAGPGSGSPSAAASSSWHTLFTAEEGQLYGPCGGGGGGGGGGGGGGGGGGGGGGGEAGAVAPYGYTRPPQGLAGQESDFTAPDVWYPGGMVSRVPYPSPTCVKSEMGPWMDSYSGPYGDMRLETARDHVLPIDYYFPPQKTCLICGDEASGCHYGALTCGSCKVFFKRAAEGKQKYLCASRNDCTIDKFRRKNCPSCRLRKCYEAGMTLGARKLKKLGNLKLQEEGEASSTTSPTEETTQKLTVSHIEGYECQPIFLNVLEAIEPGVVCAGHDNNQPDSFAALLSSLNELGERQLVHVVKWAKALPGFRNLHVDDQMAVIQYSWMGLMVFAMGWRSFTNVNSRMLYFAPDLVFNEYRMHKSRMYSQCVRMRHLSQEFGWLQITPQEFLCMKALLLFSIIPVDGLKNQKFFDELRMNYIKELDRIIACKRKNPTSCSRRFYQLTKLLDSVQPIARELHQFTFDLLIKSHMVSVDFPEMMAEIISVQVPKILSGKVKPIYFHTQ
Method in brief: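 AR-UAS-bla HEK293 cells, plated 4 h before dosing, were treated with compound for 16 h at 37C. beta-Lactamase reporter read after 2 h with LiveBLAzer B/G FRET substrate at room temperature.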

[6] = biological target: Androgen receptor (Homo sapiens) (UniProt P10275); assay: qHTS assay to identify small molecule agonists of the androgen receptor (AR) signaling pathway using the MDA cell line (AID 743040; note: % is set by controls: 0 for no effect and ±100 for the full control effect; nearly all actives have a fitted effect of over 20% in size); settings: MDA-kb2 AR-luc cells, MMTV luciferase, 16 h; series mostly up to 70.3 µM
Method in brief: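 Agonist activity is measured as luciferase luminescence in human MDA-kb2 cells whose MMTV reporter responds to both AR and GR. Compounds in DMSO incubate 16 h at 37C, 0% CO2, and ONE-Glo is read after 30 min.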

[7] = qHTS assay to identify small molecule antagonists of the androgen receptor (AR) signaling pathway using the MDA cell line - cell viability counter screen (AID 743041; note: nearly all actives have a fitted effect of over 45% in size; note: potency is the fitted concentration of half-maximal effect); settings: MDA-kb2 viability, CellTiter-Fluor, 16 h, cells co-treated with R1881 androgen agonist; series mostly up to 70.3 µM
Method in brief: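 qHTS viability read-out; MDA-kb2 AR-luc; R1881-stimulated; 16 h exposure at 37C, 0% CO2; CellTiter-Fluor, 30 min; fluorescence intensity.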

[8] = qHTS assay to identify small molecule antagonists of the thyroid receptor (TR) signaling pathway - cell viability counter screen (AID 743064); settings: GH3.TRE-Luc viability, CellTiter-Fluor, 24 h; series mostly up to 70.3 µM; note: nearly all actives have a fitted effect of over 50% in size; note: potency is the fitted concentration of half-maximal effect
Method in brief: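 GH3.TRE-Luc rat pituitary cells dosed after 4 hr plating, co-stimulated with T3 at 1 nM final, incubated 23.5 h at 37 C. Viability measured in the same wells by CellTiter-Fluor fluorescence after 30 min further at 37 C.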

[9] = test system: thyroid hormone receptor (rat, GH3 cells); assay: qHTS assay to identify small molecule agonists of the thyroid receptor (TR) signaling pathway (AID 743066; calls by dose curve; note: % is set by controls: 0 for no effect and ±100 for the full control effect); settings: GH3.TRE-Luc cells, TR agonist luciferase, 24 h; series mostly up to 83.9 µM
[10] = qHTS assay to identify small molecule antagonists of the estrogen receptor alpha (ER-alpha) signaling pathway - cell viability counter screen (AID 743074; calls by dose curve; note: nearly all actives have a fitted effect of over 45% in size; note: potency is the fitted concentration of half-maximal effect); settings: ERalpha-bla HEK293 viability, CellTiter-Glo luminescence, 18 h; series mostly up to 69.4 µM
[11] = biological target: Estrogen receptor (Homo sapiens) (UniProt P03372); assay: qHTS assay to identify small molecule agonists of the estrogen receptor alpha (ER-alpha) signaling pathway (AID 743075; calls by dose curve; note: % is set by controls: 0 for no effect and ±100 for the full control effect); settings: HEK293 ER-alpha-UAS-bla, beta-lactamase FRET ratio, 18 h; activation: at 70.1 µM (top of the series)
Chain of Estrogen receptor (Homo sapiens) (P03372 whole entry, looked up): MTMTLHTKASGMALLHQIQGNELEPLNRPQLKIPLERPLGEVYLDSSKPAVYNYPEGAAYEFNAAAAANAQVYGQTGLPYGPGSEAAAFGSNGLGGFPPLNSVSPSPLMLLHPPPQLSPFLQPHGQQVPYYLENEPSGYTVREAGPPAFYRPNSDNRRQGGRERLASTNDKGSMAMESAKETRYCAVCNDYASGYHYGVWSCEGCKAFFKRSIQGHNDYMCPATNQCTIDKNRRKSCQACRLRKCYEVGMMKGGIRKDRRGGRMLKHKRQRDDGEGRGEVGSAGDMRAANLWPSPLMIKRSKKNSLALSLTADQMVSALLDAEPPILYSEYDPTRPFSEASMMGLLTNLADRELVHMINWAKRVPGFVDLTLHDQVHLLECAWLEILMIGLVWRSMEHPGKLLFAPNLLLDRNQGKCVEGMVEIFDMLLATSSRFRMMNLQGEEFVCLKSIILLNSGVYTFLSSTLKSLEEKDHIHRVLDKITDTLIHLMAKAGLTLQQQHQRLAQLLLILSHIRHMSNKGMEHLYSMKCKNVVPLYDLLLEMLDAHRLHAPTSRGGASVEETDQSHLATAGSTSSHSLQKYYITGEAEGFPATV

[12] = biological target: Estrogen receptor (Homo sapiens) (UniProt P03372); assay: qHTS assay to identify small molecule agonists of the estrogen receptor alpha (ER-alpha) signaling pathway using the BG1 cell line (AID 743079); settings: BG1Luc4E2 cells, ERE-luciferase agonist, 22 h; for activation: at 70.3 µM (top of the series); note: potency is the fitted concentration of half-maximal effect; for activation: % is set by controls: 0 for no effect and ±100 for the full control effect; for all read-outs here: nearly all actives have a fitted effect of over 20% in size
[13] = qHTS assay to identify small molecule antagonists of the estrogen receptor alpha (ER-alpha) signaling pathway using the BG1 cell line (AID 743080; calls by dose curve;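 note: BG1 cells stimulated with 17beta-estradiol alongside compound; % is set by controls: 0 for no effect and ±100 for the full control effect; nearly all actives have a fitted effect of over 25% in size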); settings: BG1Luc4E2 ERE-luciferase antagonist mode, luminescence; series mostly up to 70.3 µM
Method in brief: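 BG1-Luc-4E2 cells (endogenous full-length ER-alpha, stable 4×ERE-luciferase) were starved 5 days in phenol-red-free medium with 10% charcoal-stripped FBS, plated 24 h, then given compound plus 17beta-estradiol for 21.5 h at 37 C; ONE-Glo luminescence read after 30 min.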

[14] = qHTS assay to identify small molecule antagonists of the androgen receptor (AR) signaling pathway - cell viability counter screen (AID 743033; note: nearly all actives have a fitted effect of over 45% in size; note: potency is the fitted concentration of half-maximal effect); settings: AR-bla HEK293 viability, CellTiter-Glo luminescence, 16 h; series mostly up to 58.5 µM
[15] = qHTS assay to identify small molecule antagonists of the thyroid receptor (TR) signaling pathway (AID 743065); settings: GH3.TRE-Luc, T3-stimulated luciferase inhibition, 23.5 h; series mostly up to 70.3 µM; note: nearly all actives have a fitted effect of over 55% in size; note: potency is the fitted concentration of half-maximal effect
Method in brief: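 GH3.TRE-Luc rat pituitary cells carrying two TR response elements driving luciferase were plated for 4 h, given compound plus 1 nM T3 (final), and incubated 23.5 h at 37 C. ONE-Glo luminescence measured reporter inhibition; CellTiter-Fluor fluorescence tracked cytotoxicity.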

[16] = qHTS assay to identify small molecule antagonists of the estrogen receptor alpha (ER-alpha) signaling pathway using the BG1 cell line - cell viability counter screen (AID 743081); settings: BG1Luc4E2 viability, CellTiter-Fluor, 22 h; series mostly up to 70.3 µM;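 note: compound given together with 17beta-estradiol as the ER stimulus; nearly all actives have a fitted effect of over 45% in size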; note: potency is the fitted concentration of half-maximal effect
Aromatase (Homo sapiens) = Aromatase (Homo sapiens) (UniProt P11511); assay: qHTS assay to identify aromatase inhibitors (AID 743083); settings: MCF-7 aro ERE, testosterone-driven ERE luciferase, 24 h; series mostly up to 70.3 µM; note: nearly all actives have a fitted effect of over 55% in size; note: potency is the fitted concentration of half-maximal effect
Chain of Aromatase (Homo sapiens) (P11511 whole entry, looked up): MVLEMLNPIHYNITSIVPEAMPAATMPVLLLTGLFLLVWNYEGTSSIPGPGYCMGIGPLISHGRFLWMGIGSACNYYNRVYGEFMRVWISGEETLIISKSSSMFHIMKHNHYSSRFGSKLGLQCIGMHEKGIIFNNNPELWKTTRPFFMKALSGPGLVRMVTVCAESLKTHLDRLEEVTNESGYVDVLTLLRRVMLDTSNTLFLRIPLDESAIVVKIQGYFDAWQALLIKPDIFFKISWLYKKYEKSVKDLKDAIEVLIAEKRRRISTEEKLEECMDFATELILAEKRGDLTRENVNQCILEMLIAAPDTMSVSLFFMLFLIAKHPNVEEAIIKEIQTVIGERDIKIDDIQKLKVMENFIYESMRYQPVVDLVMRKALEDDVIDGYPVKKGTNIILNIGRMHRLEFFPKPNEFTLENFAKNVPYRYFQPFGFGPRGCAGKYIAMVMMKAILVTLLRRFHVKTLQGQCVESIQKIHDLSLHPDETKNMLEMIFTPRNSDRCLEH

[17] = biological target: Androgen receptor (Homo sapiens) (UniProt P10275); assay: qHTS assay to identify small molecule antagonists of the androgen receptor (AR) signaling pathway (AID 743035; active = well fitted inhibition curve with a large enough effect in the signal ratio in the repeat runs, not every such curve was filed as active; inconclusive = weak or mixed curves, or effect the other way; inactive = no such curve, though single readings can be large or run the other way; the % refers to the signal ratio; note: potency is the fitted concentration of half-maximal effect); settings: HEK293 AR-UAS-bla, R1881-stimulated, beta-lactamase FRET, 16 h; series mostly up to 58.5 µM
Method in brief: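 In this cell-based reporter screen, compounds were tested in concentration series against R1881-activated HEK293 cells expressing beta-lactamase under UAS control; after 16 h at 37C, FRET substrate was added and fluorescence read 2 h later.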

[18] = biological target: Androgen receptor (Homo sapiens) (UniProt P10275); assay: qHTS assay to identify small molecule antagonists of the androgen receptor (AR) signaling pathway using the MDA cell line (AID 743042); settings: MDA-kb2 AR-luc, MMTV luciferase, R1881 antagonist, 16 h; series mostly up to 70.3 µM
Method in brief: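 MDA-kb2 cells (human breast carcinoma, stably carrying an MMTV-luciferase reporter responsive to AR and GR) were plated at 3,000 cells/well and preincubated 5 hr at 37C, then given compound plus R1881 agonist for 16 h. ONE-Glo luminescence was read.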

[19] = biological target: Estrogen receptor (Homo sapiens) (UniProt P03372); assay: qHTS assay to identify small molecule antagonists of the estrogen receptor alpha (ER-alpha) signaling pathway (AID 743069; active = well fitted curve in the direction sought with a large enough effect in the signal ratio in the repeat runs, not every such curve was filed as active; inconclusive = weak or mixed curves, or effect the other way; inactive = no such curve, though single readings can be large or run the other way; the % refers to the signal ratio; note: potency is the fitted concentration of half-maximal effect); settings: HEK293 ER-alpha-UAS-bla, beta-lactamase ratio, antagonist mode; series mostly up to 69.4 µM
Method in brief: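 Screening used a UAS-driven beta-lactamase reporter integrated into HEK293 cells expressing ER-alpha, stimulated with 17beta-estradiol alongside test compounds over 18 hr at 37C; signal came from LiveBLAzer B/G FRET fluorescence.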

O=C1c2c(O)ccc(Nc3ccc(CCO)cc3)c2C(=O)c2c([N+](=O)[O-])ccc(O)c21
inactive: Potency [1] | Potency [5] | Potency [6] | Potency [7] | Potency [9] | Potency [10] | Potency [11] | activation [12] -6.57% | Potency [13]
active: Potency [2] 61.1 µM | Potency [3] 61.1 µM | Potency [4] 27.3 µM | Potency [8] 61.1 µM

O=C(OCC(COC(=O)c1ccccc1)(COC(=O)c1ccccc1)COC(=O)c1ccccc1)c1ccccc1
inactive: Potency [1] | Potency [2] | Potency [3] | Potency [4] | Potency [14] | Potency [7] | Potency [15] | Potency [9] | Potency [10] | Potency [16] | Potency (Aromatase (Homo sapiens))

COc1ccc(CN2CCN(C(c3ccc(F)cc3)c3ccc(F)cc3)CC2)c(OC)c1OC
inactive: Potency [1] | Potency (Aromatase (Homo sapiens))
active: Potency [2] 3.76 µM | Potency [3] 5.96 µM | Potency [4] 6.68 µM | Potency [14] 23.9 µM | Potency [8] 11.9 µM | Potency [15] 13.3 µM | Potency [10] 26.8 µM

O=[N+]([O-])c1cc([N+](=O)[O-])c2ccc(S(=O)(=O)O)cc2c1O
inactive: Potency [1] | Potency [2] | Potency [3] | Potency [4] | Potency [14] | Potency [10]
active: Potency [7] 27.1 µM | Potency [16] 54.2 µM

CCOc1nc2cccc(C(=O)OC(C)OC(=O)OC3CCCCC3)c2n1Cc1ccc(-c2ccccc2-c2nn[nH]n2)cc1 (centres undefined)
inactive: Potency [13] | Potency [16]
active: Potency [1] 38.9 µM | Potency [2] 34.3 µM | Potency [3] 19.3 µM | Potency [4] 17.2 µM | Potency [14] 30.9 µM | Potency (Aromatase (Homo sapiens)) 48.5 µM

O=C(Nc1cccc(Cl)c1)OCC#CCCl
inactive: Potency [11]
active: Potency [1] 54.9 µM | Potency [2] 24.3 µM | Potency [3] 21.7 µM | Potency [4] 13.7 µM | Potency [14] 49 µM | Potency [8] 24.3 µM | Potency [15] 17.2 µM | Potency (Aromatase (Homo sapiens)) 21.7 µM

O=C(Oc1ccccc1)c1ccccc1C(=O)Oc1ccccc1
inactive: Potency [1] | Potency [6] | Potency [9] | Potency [10] | Potency [11] | activation [12] -7.29% | Potency [16]
active: Potency [2] 19.3 µM | Potency [3] 34.4 µM | Potency [4] 17.2 µM | Potency [17] 49 µM | Potency [18] 54.5 µM

N=C1N=C(N)c2cc3ccccc3cc21
inactive: Potency [9]
active: Potency [1] 21.9 µM | Potency [2] 9.69 µM | Potency [3] 27.3 µM | Potency [4] 27.3 µM | Potency [8] 12.9 µM | Potency [15] 13.7 µM | Potency (Aromatase (Homo sapiens)) 19.9 µM

CN(C)c1ccc(SC#N)cc1
active: Potency [2] 27.3 µM | Potency [3] 30.6 µM | Potency [4] 38.6 µM | Potency [12] 61.1 µM
inactive: Potency [1] | Potency [14] | Potency [7] | Potency [9] | Potency [10] | Potency [11] | Potency [13] | Potency [16] | Potency (Aromatase (Homo sapiens))

Cc1cc(N)c(S(=O)(=O)O)cc1Cl
inactive: Potency [1] | Potency [2] | Potency [3] | Potency [4] | Potency [14] | Potency [7] | Potency [15] | Potency [9] | Potency [10] | Potency [16] | Potency (Aromatase (Homo sapiens))

O=c1c(-c2ccccc2)c1-c1ccccc1
inactive: Potency [1] | Potency [10] | Potency [11] | activation [12] -33.7% | Potency [16]
active: Potency [2] 3.76 µM | Potency [3] 4.73 µM | Potency [4] 4.73 µM | Potency [14] 21.3 µM | Potency [8] 5.96 µM | Potency [15] 5.31 µM | Potency [19] 26.8 µM [inconclusive] | Potency (Aromatase (Homo sapiens)) 29.8 µM

N=C1N=C(N)c2ccccc21
active: Potency [2] 17.2 µM | Potency [3] 17.2 µM | Potency [4] 17.2 µM | Potency [8] 21.7 µM | Potency [15] 15.4 µM | Potency (Aromatase (Homo sapiens)) 38.6 µM
inactive: Potency [1] | Potency [7] | Potency [9] | Potency [10] | Potency [11] | activation [12] 3.41% | Potency [16]

Nc1c(Cl)cc(Cl)cc1Cl
inactive: Potency [1] | Potency [2] | Potency [3] | Potency [4] | Potency [14] | Potency [7] | Potency [15] | Potency [9] | Potency [10] | Potency [16] | Potency (Aromatase (Homo sapiens))

COC(=O)C1=C(C)NC(C)=C(C(=O)OCC(C)C)C1c1ccccc1[N+](=O)[O-] (centres undefined)
active: Potency [2] 5.31 µM and 3.86 µM | Potency [3] 10.6 µM and 4.33 µM | Potency [4] 8.41 µM and 5.45 µM | Potency [14] 43.6 µM | Potency [8] 33.5 µM and 68.6 µM | Potency [15] 29.8 µM and 54.5 µM | Potency [19] 54.9 µM [inconclusive] | Potency (Aromatase (Homo sapiens)) 33.5 µM and 61.1 µM
inactive: Potency [1] | Potency [9] | Potency [10] | Potency [11] | Potency [16]

CNc1ccc(O)cc1
inactive: Potency [9]
active: Potency [1] 54.8 µM | Potency [2] 7.68 µM | Potency [3] 6.1 µM | Potency [4] 10.8 µM | Potency [14] 38.8 µM | Potency [7] 61 µM | Potency (Aromatase (Homo sapiens)) 15.3 µM

Nc1c2ccccc2nc2ccccc12
active: Potency [1] 16.9 µM and 15.3 µM | Potency [2] 2.11 µM and 4.27 µM | Potency [3] 2.66 µM and 2.14 µM | Potency [4] 944 nM and 677 nM | Potency [12] 11.9 µM and 677 nM | Potency (Aromatase (Homo sapiens)) 18.8 µM and 6.03 µM
inactive: Potency [9] | Potency [10]

C[n+]1ccn(Cc2ccccc2)c1
inactive: Potency [1] | Potency [2] | Potency [14] | Potency [7] | Potency [8] | Potency [15] | Potency [9] | Potency [19] | Potency [11] | Potency [16] | Potency (Aromatase (Homo sapiens))
